Compounds without any hit were thinned out: in the full panel of roughly 79,000, 15% have a hit. Unmarked numbers belong to inactive results. Cut-off read from the data, not from the text of the source: active = growth inhibition above about 70%; inactive = the rest.
Test: NCI Yeast Anticancer Drug Screen. Data for the mlh1 rad18 strain (AID 175)
Details: S. cerevisiae mlh1 rad18 strain growth inhibition; at 50.0 µM; active compounds read high
Method in brief: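 Compound-treated yeast growth, normalised to vehicle controls. Strain bears defined DNA repair mutations.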
Work on `CC(C)=CCC[C@@H](C)[C@H]1CC[C@@]2(C)C3=C(CC[C@]12C)[C@@]1(C)CC[C@H](O)C(C)(C)[C@@H]1CC3` yielded a growth inhibition of -7.3%.
In the case of `CCOC(=O)c1cc(C)[nH]c(=O)c1C#N`, the growth inhibition is reported as 2.65%.
`CCOc1ccc(NC(=S)N2CCC(CCCC3CCN(C(=S)Nc4ccc(OCC)cc4)CC3)CC2)cc1` showed a growth inhibition of -11.4%.
With `Oc1cc(O)c2c(c1)O[C@H](c1ccc(O)c(O)c1)[C@@H](O)C2` the growth inhibition was -18.1%.
In the case of `CC1=CC(=Nc2ccc(N(C)C)cc2)C=C(C)C1=O`, the growth inhibition is reported as -12.4%.
`O=C(O)c1ccc([N+](=O)[O-])cc1S(=O)(=O)O` gave a growth inhibition of -4.55%.
Work on `Cc1cc2nc(C)c(C)nc2cc1C` yielded a growth inhibition of -20.4%.
Compound `NC(=S)c1c(N)n(C2OC(CO)C(O)C2O)c2ncnc(N)c12` (stereo not given) has a growth inhibition of 2.55%.
For `COC(c1ccc2c(c1)OCO2)C(C)Br` (stereo not given), the growth inhibition was 6.55%.
Work on `CC(C)C(=O)OCCOc1ccc(C(C)(C)C)cc1` yielded a growth inhibition of 13.7%.
`CC(C)Sc1ncnc2nc[nH]c12` gave a growth inhibition of 2.5%.
`O=C(CCCl)OCCOc1ccccc1` showed a growth inhibition of 6.55%.
`O=C(c1ccccc1O)N1CCCC1` showed a growth inhibition of 10.8%.
`Nc1ncnc(Nc2ccc(C(F)(F)F)cc2)n1` showed a growth inhibition of 17.9%.
`Cc1cc2c(C(C)C)c(O)c(O)c(C=Nc3ccccc3[N+](=O)[O-])c2c(O)c1-c1c(C)cc2c(C(C)C)c(O)c(O)c(C=Nc3ccccc3[N+](=O)[O-])c2c1O` showed a growth inhibition of -2.3%.
For `O=C(CCl)Nc1ccccc1SCc1cc(Cl)cc2c1OCOC2`, the growth inhibition was -8.9%.
Compound `CN1CCN(C(=S)S)CC1` has a growth inhibition of 5.15%.
Work on `Nc1ncnc2c1ncn2C1OC(CO)C2OC21` (stereo not given) yielded a growth inhibition of -30.4%.
`CCN(CC)CCOC(=O)Nc1c(C(C)C)cccc1C(C)C` gave a growth inhibition of 2.15%.
`O=S(=O)(O)c1cccc2cccnc12` gave a growth inhibition of -0.5%.
